D2 antag – antagonists of human D2 dopamine receptor; HEK293 TREx D2 cells, calcium flux, dopamine EC80; inhibition, % at 10 µM; 340,000 tested, 2% active; in the data active = inhibition above about 30%; inactive = below that, where a call was filed; also: 0% is about no effect
Target sequence (P14416 whole entry, looked up): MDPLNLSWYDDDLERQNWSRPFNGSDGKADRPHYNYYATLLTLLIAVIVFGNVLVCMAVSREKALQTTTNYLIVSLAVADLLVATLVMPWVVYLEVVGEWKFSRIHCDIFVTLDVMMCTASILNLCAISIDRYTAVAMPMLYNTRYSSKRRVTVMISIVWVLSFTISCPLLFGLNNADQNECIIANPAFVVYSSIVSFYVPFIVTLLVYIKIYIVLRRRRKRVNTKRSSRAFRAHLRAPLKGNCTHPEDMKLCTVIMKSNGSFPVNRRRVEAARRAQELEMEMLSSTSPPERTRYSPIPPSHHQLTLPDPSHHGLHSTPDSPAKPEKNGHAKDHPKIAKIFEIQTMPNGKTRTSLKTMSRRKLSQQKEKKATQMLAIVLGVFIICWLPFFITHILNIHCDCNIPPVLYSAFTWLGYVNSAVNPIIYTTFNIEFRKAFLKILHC
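In this primary screen, negative modulation is detected by tracking calcium flux after an EC80 dopamine challenge in inducible HEK293 T-REx D2 cells preexposed to test compound for 180 s.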
D2 PAM-1 – human D2 receptor positive allosteric modulation. P14416. DiscoveRx D2 beta-arrestin cells, luminescence, 90 min; 100% = 57 uM dopamine signal. potentiation, % (concentration not given with the values). 360,000 tested, 0.23% active. AID 624464; in the data active = potentiation above about 50%; inconclusive = mostly about 30% to 49%
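D2 cells co-treated with compound plus 50 nM dopamine (EC20) for 90 min at 37 deg C to detect potentiation. Beta-arrestin recruitment was read as enzyme-fragment luminescence after 1 h at ambient temperature. Full response was set by 57 uM dopamine.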
D2 ag-1 – activates the human D2 dopamine receptor; AID 485358; HEK293 T-REx D2 cells, calcium flux agonist mode; activation, % at 2 µM; P14416; 340,000 tested, 0.53% active;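 active = activation over 3 SD above normal in the single-dose calcium agonist read, cut at about 30% in these data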; also: 0% is about no effect
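In this primary screen, compounds producing a positive calcium signal within 180 s of addition to tetracycline-induced, force-coupled HEK293 Trex D2 cells are flagged; cells are dye-loaded with a no-wash calcium kit beforehand.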
D2 ag-2 – human D2 receptor agonism in beta-arrestin assay; DiscoveRx PathHunter D2 beta-arrestin, luminescence, 90 min; 100% = 57 uM dopamine signal; AID 624465; P14416; 360,000 tested, 0.084% active; activation, % (concentration not given with the values); in the data active = activation above about 40%; inconclusive = between about 15% and that limit
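Agonist mode: compounds alone added to overnight-plated D2 PathHunter cells for 90 min at 37 C, with 57 uM final dopamine (EC100) defining full response. Beta-arrestin recruitment detected by chemiluminescent reagent, read after 1 h at ambient temperature.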
D2 PAM-2 – D2 dopamine receptor (human) potentiation. 340,000 tested, 0.34% active. potentiation, % at 10 µM. P14416. HEK293 T-REx D2, calcium flux, EC20 dopamine potentiation;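 active = potentiation over 3 SD above the plate norm, cut at about 30% in these data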; also: 0% is about no effect
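Potentiation of an EC20 dopamine calcium response measured kinetically over 180 s, after a preceding 180 s compound-only read flagging agonists. Cells: inducible Hek293 Trex D2 line, 4000/well, cultured overnight at 30 C before dye loading.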
D3 ag – confirmation of human D3 dopamine receptor agonists, beta-arrestin; 2,300 tested, 4% active; Potency, µM (titrated, usually from 76.9 µM), for the others: top-dose activation, usual class: activators; DiscoveRx D3 beta-arrestin cells, luminescence, 90 min; shares compounds with D2 ag-1;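 also: potency is read from the fitted curve at half-maximal effect; 100% = dopamine control response; nearly all actives have a fitted effect of over 70% in size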
D2 ag-3 – counter-screen for D3 agonists: human D2 dopamine receptor agonism. shares compounds with D2 ag-1. DiscoveRx PathHunter D2 beta-arrestin, luminescence, 90 min; response scale: percent relative to full dopamine signal. Potency, µM (highest dose often 76.9 µM), inactives show at the highest dose activation, most hits filed as activators. 2,300 tested, 5.9% active. AID 720507; also: potency is read from the fitted curve at half-maximal effect; % of control where 0% means no effect; nearly all actives have a fitted effect of over 70% in size
The depositor's hits bear a star; ? = inconclusive; nt = no result given; ! = not confirmed by another sample. The list is not random: actives were taken first. Their share in the collection is about 2.4%. Unless noted, calls follow the shape of the dose curve; as a rule, active = well fitted activation curve with a large enough effect; inconclusive = small, poorly fitted or top-dose-only effect; inactive = flat fitted curve, though single readings scatter.

SMILES	D2 antag	D2 PAM-1	D2 ag-1	D2 ag-2	D2 PAM-2	D3 ag	D2 ag-3
CSc1ccc(C(=O)C2CCCN(C)C2)cc1 (stereo unspecified)	1.3	-12.2	-0.3	0.6	-10.6	nt	nt
NCCc1c[nH]c2ccccc12	-13.9	-60.0	-0.1	-7.2	-6.3	nt	nt
COc1c2c(cc3c1OCO3)CCN(C)C2	74.8*	6.6	68.5*	-4.6	-13.1	?	?
CCOc1ccc(N2C(=O)NC(=O)/C(=C\c3ccc(N4CCOCC4)cc3C)C2=O)cc1	5.9	9.6	54.6*	1.6	-17.3	0.6%	0.6%
COc1cccc(NP2(=O)OCC(C)([N+](=O)[O-])CO2)c1 (stereo unspecified)	nt	-5.5	nt	0.7	nt	nt	nt
COC(=O)C1=C(c2ccccc2OCc2ccccc2)C[C@@H]2CC[C@H]1N2C(=O)NCc1ccc(OC)c(OC)c1	7.8	-0.8	0.5	-2.2	6.2	-1.0%	-0.8%
COC(=O)N(c1ccccc1)P(=O)(Oc1ccccc1)Oc1ccccc1	7.9	-6.9	-0.9	-0.9	-26.3	nt	nt
O=C(CN1CC=C(c2ccccc2)CC1)Nc1c(Cl)cccc1Cl	7.2	-28.7	27.4	-3.8	-22.9	nt	nt
C=CC1CN2CCC1CC2c1[nH]c2ccccc2c1CCO (stereo unspecified)	4.7	-9.8	0.7	-3.0	1.5	nt	nt
Cc1ccc(CN2Cc3ccc(Br)cc3-n3nncc3C2)cc1	nt	-4.3	nt	-1.7	nt	nt	nt
CC(=O)N1CCC(N2CCCC(C(=O)c3cccc(Cl)c3)C2)CC1 (stereo unspecified)	77.8*	55.4*	84.4*	57.7*	-11.6	?	?
O=[N+]([O-])NC1=NCCN1Cc1ccc(Cl)nc1	-3.5	-9.2	-0.2	-5.2	-9.4	nt	nt
CCOc1cc2c(cc1OCC)-n1cccc1C(c1ccc(C(C)C)cc1)NC2 (stereo unspecified)	12.5	-18.0	-0.3	6.3	9.2	nt	nt
CC(=O)c1cccc(OCC(O)CN2CC=C(c3ccccc3)CC2)c1 (stereo unspecified)	80.5*	51.3*	79.4*	42.0*	-28.8	?	?
NNC(N)=O	30.5*	-4.1	0.0	-4.7	1.9	-19.7%	-3.4%
C=C[C@@H]1C2=CCOC(=O)C2=CO[C@H]1O[C@@H]1O[C@H](CO)[C@@H](O)[C@H](O)[C@H]1O	6.8	4.0	0.3	-0.1	13.1	-6.7%	-1.2%
COc1ccc(N2C(=O)NC(=O)/C(=C/c3ccc(N4CCOCC4)cc3)C2=O)cc1	14.4	nt	0.2	nt	8.0	nt	nt
Clc1ccccc1CN1CCN(c2ccccc2Cl)CC1	-25.0	-19.2	15.3	2.6	-24.9	nt	nt
Cc1ccc2c(C)cccc2c1	nt	-6.1	nt	-2.7	nt	nt	nt
Nc1c(C(=O)Nc2ccc(Br)cc2F)sc2nc3c(cc12)N1CCC3CC1	nt	nt	-1.4	nt	-2.0	nt	nt
CC(C)C[C@H]1C(=O)N2CCC[C@H]2[C@]2(O)O[C@](NC(=O)[C@@H]3C=C4c5cccc6[nH]c(Br)c(c56)CC4N(C)C3)(C(C)C)C(=O)N12 (stereo partly specified)	94.1*	?	79.9*	55.3*	-27.4	?	0.282µM*
COc1cccc(C(c2nnnn2C(C)(C)C)N2CCC3(CC2)C(=O)NCN3c2ccccc2)c1OC (stereo unspecified)	nt	-2.6	nt	5.2	nt	nt	nt
O=C(NN=Cc1ccc(N(CCCl)CCCl)cc1)C(=O)c1c[nH]c2ccccc12	nt	6.3	nt	1.0	nt	nt	nt
Brc1ccc2c(c1)C(OC1CN3CCC1CC3)c1ccccc1CS2 (stereo unspecified)	5.5	-49.8	2.2	-5.0	-21.0	nt	nt
CCCN1CCO[C@@H]2c3cc(O)ccc3OC[C@H]21	72.2*	97.4*	68.2*	83.5*	-13.4	0.0447µM*	0.0708µM*
SMILES	D2 antag	D2 PAM-1	D2 ag-1	D2 ag-2	D2 PAM-2	D3 ag	D2 ag-3
CC(C)(C)C(=O)OC[N+](C)(C)CCOC(=O)C(O)(c1ccccc1)C1CCCC1 (stereo unspecified)	19.4	-15.4	-0.3	10.6	-7.8	nt	nt
CC(CCc1ccccc1)NCCC#N (stereo unspecified)	16.1	5.6	76.7*	10.1	-26.4	?	23.5%
COc1ccc(NC(=O)CN2CC=C(c3ccccc3)CC2)cc1S(=O)(=O)N1CCOCC1	-4.2	-16.7	54.4*	8.0	-28.2	?	1.9%
CCN1CCN(c2ccc(N)cc2C)CC1	12.9	-18.2	4.2	-2.9	-10.2	nt	nt
CC1(C)Cc2c(sc3c2C(=O)NC(c2cccnc2)N3)CO1 (stereo unspecified)	69.5*	-4.2	0.6	-2.7	nt	nt	nt
CC(=O)O[C@H]1[C@H]2O[C@]23[C@@H]2CC[C@]4(O)C[C@@H](O)CC[C@]4(C)C2CC[C@]3(C)[C@H]1c1ccc(=O)oc1 (stereo partly specified)	-7.5	4.8	1.0	0.4	-5.7	-3.8%	-4.4%
CCN(CC)C(=O)N[C@H]1C[C@@H]2c3cccc4[nH]cc(c34)C[C@H]2N(C)C1	83.3*	12.9	83.3*	?	-28.2	?	0.002µM*
CCN(C(=O)CN1CC=C(c2ccccc2)CC1)c1c(N)n(Cc2ccccc2)c(=O)[nH]c1=O	-12.6	-9.0	10.8	-2.3	-7.5	-12.0%	2.4%
O=C1NC(=S)N(c2ccc(Br)cc2)C(=O)/C1=C/N1CCN(C(=O)c2ccco2)CC1	11.4	-39.0	27.5	-3.9	-10.1	-4.5%	-2.2%
O=[N+]([O-])c1ccc(CN2CC=C(c3ccccc3)CC2)cc1	89.1*	-20.6	77.7*	-0.9	-49.5	5.1%	10.3%
COc1ccc(CN2CCN(Cc3ccccc3OC)CC2)cc1	-4.6	-22.3	-0.5	-2.9	0.7	nt	nt
NC(=O)c1ccc(OCCC(O)N2CC=C(c3ccc(F)cc3)CC2)cc1 (stereo unspecified)	64.6*	-25.7	34.9*	-1.0	-11.6	?	?
O=C1NC(=S)N(Cc2ccco2)C(=O)/C1=C\c1cccs1	-1.4	nt	0.9	nt	7.6	nt	nt
COc1ccc(C(=O)C(Cc2ccccc2)N(C)C)cc1 (stereo unspecified)	1.5	-20.9	1.0	-2.5	-3.3	nt	nt
CCNCC(O)c1cccc(O)c1 (stereo unspecified)	32.3*	3.3	36.3*	-3.1	-15.0	?	?
C/C=C(\C)C(=O)OC1C(C)=C2C(C1OC(=O)CCCCC)C(C)(OC(C)=O)CC(OC(=O)CCC)C1(O)C2OC(=O)C1(C)O (stereo unspecified)	35.9*	nt	66.3*	nt	-12.0	nt	nt
Cc1[nH]c2c(Cl)cccc2c1CCN	40.6*	-32.2	23.7	5.2	-32.4	2.9%	8.2%
NCCCN1CCN(c2ccccc2)CC1	95.3*	15.1	-0.8	?	8.4	13.7%	16.2%

Source: PubChem
